From PubChem BioAssay (NCATS) come the findings set out here.

One experiment in a line: qHTS profiling of the MIPE4 collection as inhibitors of Plasmodium falciparum (DD2) proliferation (AID 743345). The conditions noted are these: P. falciparum Dd2 in erythrocytes, SYBR Green DNA, 72 h; at 9.64 µM (top of the series). The text has this: Plasmodium falciparum is a virulent malarial parasite that kills 1-2 million people worldwide each year. Transmitted by mosquitoes, the sporozoite form of the parasite enters the blood stream to infect hepatocytes, where they become merozoites that infect red blood cells (erythrocytes). Within erythrocytes, merozoites begin a […] cycle of growth and division, after which the parasite is released to infect new red blood cells. Gametocytes, which form within erythrocytes as well, circulate in the bloodstream and are ingested by the mosquito, thereby completing the life cycle. To profile malarial isolates for differential chemical responses and to identify inhibitors of malarial growth, an assay that measures P. falciparum growth and replication within erythrocytes was employed. This assay uses a DNA binding fluorescent dye (SYBR Green) to detect parasite DNA following cell lysis. Because mature erythrocytes lack DNA, only Plasmodium-derived DNA is detected.
The SYBR Green viability assay was adapted from a method described previously (Plouffe et al., 2008). For screening 3 ul culture medium was dispensed into 1536 well black clear bottom plates (Aurora Biotechnologies) using a Multidrop Combi (Thermo Fisher Scientific Inc.), 23 nL compounds in DMSO were added by a pin tool (Kalypsys), and 5 ul of erythrocytes infected with P. falciparum (0.3% parasitemia, 2.5% hematocrit final concentration) were added. The plates were incubated at 37 C in a humidified incubator in 5% CO2 for 72 h, and 2 ul lysis buffer (20 mM Tris HCl, 10 mM EDTA, 0.16% saponin, 1.6% triton X, 10X SYBR Green I supplied as 10,000X […] by Invitrogen) was added to each well. The plates were mixed for 25 sec with gentle shaking and incubated overnight at room temperature in the dark. The following morning, fluorescence intensity at 485(14) nm excitation and 535(25) nm emission wavelengths was measured on an EnVision (Perkin Elmer) plate reader. Plate reads were normalized relative to the control inhibitor (0.29 uM artemisinin) and vehicle (DMSO) wells present on each plate and then corrected by an algorithm using vehicle-only control plates at the beginning and end of the compound plate stack.
As to `C[C@H]1C[C@@H]2[C@@H]([C@@H](O)C[C@@]3(C)[C@H]2CC[C@]3(O)C(=O)CO)[C@@]2(C)C=CC(=O)C=C12`, the parasite growth remaining, % of DMSO control (lower = more inhibition) was determined as 93.1%.

Staying with this experiment, now noted: P. falciparum Dd2 in erythrocytes, SYBR Green DNA, 72 h; at 28.5 µM (top of the series).
Turning to `C[C@H]1C[C@@H]2[C@@H]([C@@H](O)C[C@@]3(C)[C@H]2CC[C@]3(O)C(=O)CO)[C@@]2(C)C=CC(=O)C=C12`, the parasite growth remaining, % of DMSO control (lower = more inhibition) is 84.7%.

The experiment is the same for the next values; noted with them: P. falciparum Dd2 in erythrocytes, SYBR Green DNA, 72 h; at 28.5 µM (top of the series) unless noted.
For `CN1CCN(c2cc(C(=O)Nc3ccc4c(c3)-c3c(c(C(N)=O)nn3-c3ccc(F)cc3)CC4)c(Cl)cn2)CC1`, the parasite growth remaining, % of DMSO control (lower = more inhibition) is 7.41%.

Regarding `C[C@@H]1COC(Nc2ccc3ncnc(Nc4ccc(OCc5nccs5)c(Cl)c4)c3c2)=N1`, the parasite growth remaining, % of DMSO control (lower = more inhibition) came to 11.5%.

As to `Cc1nc(Nc2n[nH]c3c2CN(C(=O)N[C@H](CN(C)C)c2ccccc2)C3(C)C)c2sccc2n1`, the parasite growth remaining, % of DMSO control (lower = more inhibition) worked out at 7.44%.

In the case of `O=C(Nc1cn[nH]c1-c1nc2ccc(CN3CCOCC3)cc2[nH]1)NC1CC1`, the parasite growth remaining, % of DMSO control (lower = more inhibition) was 12.9%.

Turning to `COc1cc(C(C)C)c2c(c1)S(=O)(=O)N(COc1cc(=O)n3cccc(OCCN4CCCCC4)c3n1)C2=O`, the parasite growth remaining, % of DMSO control (lower = more inhibition) amounted to 95.7%.

`CC(C)c1cnn2c(NCc3ccccc3)cc(N[C@@H](CO)[C@H](O)CO)nc12`: the parasite growth remaining, % of DMSO control (lower = more inhibition) was determined as 61.8%.

With `Cc1ccc(NC(=O)C2(c3ccc4c(c3)OC(F)(F)O4)CC2)nc1-c1cccc(C(=O)O)c1`, the parasite growth remaining, % of DMSO control (lower = more inhibition) stood at 6.69%.

As for `NCC(=O)Nc1ccc(-n2nc(C(F)(F)F)cc2-c2ccc3c(ccc4ccccc43)c2)cc1`, the parasite growth remaining, % of DMSO control (lower = more inhibition) came out at 8.46%.

Turning to `CC(C)(C)c1cnc(CSc2cnc(NC(=O)C3CCNCC3)s2)o1`, the parasite growth remaining, % of DMSO control (lower = more inhibition) was 13%.

Consider `C=CCn1c(=O)c2cnc(Nc3ccc(N4CCN(C)CC4)cc3)nc2n1-c1cccc(C(C)(C)O)n1`, for which the parasite growth remaining, % of DMSO control (lower = more inhibition) was 13.2%.

Turning to `C=C1C(=CC=C2CCC[C@]3(C)[C@@H]([C@H](C)C=C[C@H](C)C(C)C)CC[C@@H]23)C[C@@H](O)C[C@@H]1O`, the parasite growth remaining, % of DMSO control (lower = more inhibition) turned out to be 7.23%.

`CCCCOc1c(C(=O)c2c(F)cc(C)cc2F)cnc2n[nH]cc12`: the parasite growth remaining, % of DMSO control (lower = more inhibition) is 98.1%.

As to `Cn1c(=O)n(-c2ccc(C(C)(C)C#N)cc2)c2c3cc(-c4cnc5ccccc5c4)ccc3ncc21`, the parasite growth remaining, % of DMSO control (lower = more inhibition) came to 7.73%.

As for `CC(C)c1noc(N2CCC(COc3ccc(-c4ccc(S(C)(=O)=O)cc4)nc3)CC2)n1`, the parasite growth remaining, % of DMSO control (lower = more inhibition) is 23.2%.

As for `C[C@@H](Oc1cc(-c2cnn(C3CCNCC3)c2)cnc1N)c1c(Cl)ccc(F)c1Cl`, the parasite growth remaining, % of DMSO control (lower = more inhibition) stood at 5.84%.

With `CC(C)c1ccc(Cn2ccc3c4c(N)nc(NC5CC5)nc4ccc32)cc1`, the parasite growth remaining, % of DMSO control (lower = more inhibition) turned out to be 6.19%.

`CCCCCCCCCC(=O)N[C@@H](Cc1c[nH]c2ccccc12)C(=O)N[C@H](CC(N)=O)C(=O)N[C@@H](CC(=O)O)C(=O)N[C@@H]1C(=O)NCC(=O)N[C@@H](CCCN)C(=O)N[C@@H](CC(=O)O)C(=O)N[C@H](C)C(=O)N[C@@H](CC(=O)O)C(=O)NCC(=O)N[C@H](CO)C(=O)N[C@@H]([C@@H](C)CC(=O)O)C(=O)N[C@@H](CC(=O)c2ccccc2N)C(=O)O[C@@H]1C`: the parasite growth remaining, % of DMSO control (lower = more inhibition) turned out to be 96.7%.

For the compound `CN1CCN(Cc2ccc(NC(=O)Nc3ccc(Oc4cc(NC(=O)C5CC5)ncn4)cc3)cc2C(F)(F)F)CC1`, the parasite growth remaining, % of DMSO control (lower = more inhibition) was 6.55%.

Consider `Nc1nccc(Oc2ccc(NC(=O)c3c[nH]cc(-c4ccc(F)cc4)c3=O)cc2F)c1Cl`, for which the parasite growth remaining, % of DMSO control (lower = more inhibition) worked out at 50.4%.

Consider `Cc1cc(Nc2cc(CN3CCOCC3)c3nc(C)c(Cc4ccc(Cl)cc4F)n3n2)n[nH]1`, for which the parasite growth remaining, % of DMSO control (lower = more inhibition) came out at 7.86%.

As for `Nc1ccn([C@@H]2O[C@H](CO)[C@H](O)C2(F)F)c(=O)n1`, the parasite growth remaining, % of DMSO control (lower = more inhibition) stood at 10.3%.

Take `COc1cc(-c2nn(C3CCC(N4CCN(C(C)=O)CC4)CC3)c3ncnc(N)c23)ccc1NC(=O)c1cc2ccccc2n1C` (stereo not given): the parasite growth remaining, % of DMSO control (lower = more inhibition) is 12.1%.

Take `CCCn1c(=O)c2[nH]c(-c3cnn(Cc4cccc(C(F)(F)F)c4)c3)nc2n(CC)c1=O`: the parasite growth remaining, % of DMSO control (lower = more inhibition) turned out to be 73.8%.

With `CC[C@@H]1C(=O)N(C)c2cnc(Nc3ccc(C(=O)NC4CCC(N5CCN(CC6CC6)CC5)CC4)cc3OC)nc2N1C(C)C` (stereo not given in full), the parasite growth remaining, % of DMSO control (lower = more inhibition) worked out at 5.71%.

For the compound `Cc1cc(Nc2cc(N3CCN(C)CC3)nc(C=Cc3ccccc3)n2)n[nH]1`, the parasite growth remaining, % of DMSO control (lower = more inhibition) is 6.9% [at 57.5 µM].

In the case of `CC1(C)CC(=O)c2c(C(F)(F)F)nn(-c3ccc(C(N)=O)c(NC4CCC(OC(=O)CN)CC4)c3)c2C1` (stereo not given), the parasite growth remaining, % of DMSO control (lower = more inhibition) was determined as 8.43%.

Regarding `Cc1cc(N2CCOCC2)cc2[nH]c(-c3c(NC[C@@H](O)c4cccc(Cl)c4)cc[nH]c3=O)nc12`, the parasite growth remaining, % of DMSO control (lower = more inhibition) is 15.8%.

For `COc1ccc(C(=O)CC2(O)C(=O)Nc3c(Cl)ccc(Cl)c32)cc1` (stereo not given), the parasite growth remaining, % of DMSO control (lower = more inhibition) was 85.7%.

As to `CC(=O)Nc1sc2c(c1-c1nc3ccccc3s1)CNC2`, the parasite growth remaining, % of DMSO control (lower = more inhibition) was found to be 15.4%.

`CCOc1cc2ncc(C#N)c(Nc3ccc(F)c(Cl)c3)c2cc1NC(=O)C=CCN(C)C`: the parasite growth remaining, % of DMSO control (lower = more inhibition) was determined as 7.41%.

Consider `CC1=C(CO)C(=O)O[C@@H]([C@@H](C)[C@H]2CC[C@H]3[C@@H]4C[C@H]5O[C@]56[C@@H](O)C=CC(=O)[C@]6(C)[C@@H]4CC[C@]23C)C1`, for which the parasite growth remaining, % of DMSO control (lower = more inhibition) was 7.1%.

For `CCN(CC)CCCCNc1ncc2cc(-c3cc(OC)cc(OC)c3)c(NC(=O)NC(C)(C)C)nc2n1`, the parasite growth remaining, % of DMSO control (lower = more inhibition) stood at 9.87%.

As for `COc1cc(C(=O)NS(=O)(=O)c2ccccc2C)ccc1Cc1cn(C)c2ccc(NC(=O)OC3CCCC3)cc12`, the parasite growth remaining, % of DMSO control (lower = more inhibition) amounted to 7.78%.

`CCC(=C(c1ccccc1)c1ccc(OCCN(C)C)cc1)c1ccccc1`: the parasite growth remaining, % of DMSO control (lower = more inhibition) amounted to 37.8%.

Consider `Nc1ccccc1NC(=O)c1ccc(CNC(=O)OCc2cccnc2)cc1`, for which the parasite growth remaining, % of DMSO control (lower = more inhibition) worked out at 31.3%.

`CNC(=O)c1ccc(-c2cnc3ncc(Cc4ccc5ncccc5c4)n3n2)cc1F`: the parasite growth remaining, % of DMSO control (lower = more inhibition) turned out to be 41.8%.

Take `Cn1c2cc(S(C)=O)sc2c2cnn(Cc3cccc(N)c3)c(=O)c21` (stereo not given): the parasite growth remaining, % of DMSO control (lower = more inhibition) amounted to 102%.

In the case of `NC(=O)c1c(OCc2c(F)cc(Br)cc2F)nsc1NC(=O)NCCCCN1CCCC1`, the parasite growth remaining, % of DMSO control (lower = more inhibition) came out at 74.6%.
